PubChem BioAssay (NCATS)
Records with an inconclusive call do not appear. The source made the active and inactive calls. Unless noted, calls follow the shape of the dose curve; as a rule, active = well fitted curve in the direction sought with a large enough effect; inconclusive = small, poorly fitted or top-dose-only effect, or another doubt; inactive = no such curve, though single readings can be large; an effect the other way counts as inactive or inconclusive.

Assays:
[1] = Cell Viability - Mesenchymal (AID 546);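 also: potency is read from the fitted curve at half-maximal effect; cells exposed to compound for 40 hours before reading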
Method in brief: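 Human kidney mesenchymal cells from normal renal glomeruli, 1000 cells/well, rested 5 hr at 37 °C, then treated 40 hr at 37 °C in complete medium. Cellular ATP read by CellTiter-Glo luminescence; AC50 from Hill-equation fits.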

[2] = Cellular Toxicity (caspase-3) HepG2 (AID 654);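 also: cells exposed to compound for 16 hours before reading; 0% = DMSO alone and 100% = caspase signal from 100 µM tamoxifen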
Method in brief: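 Cells plated 5 hr at 37 °C, compound added, incubated 16 hr at 37 °C. Caspase-Glo 3/7 reagent followed, 20 min at room temperature, then luminescence read. Activation scored as signal increase; AC50 from Hill fit.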

[3] = Cellular Toxicity (caspase-3) Jurkat (AID 655);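 also: cells exposed to compound for 16 h at 37 °C before reading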
Method in brief: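 Jurkat cells (5000/well) in complete medium were treated with compounds for 16 hr at 37 °C, then Caspase-Glo 3/7 luminescence was read after 20 min at room temperature. Data normalized to DMSO (basal) and 100 uM tamoxifen (100%); AC50 from Hill fit.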

[4] = Cellular Toxicity (caspase-3) HUV-EC-C (AID 656);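 also: 0% = DMSO basal and 100% = 100 µM tamoxifen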
Method in brief: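 HUV-EC-C endothelial cells, 1000/well, were pre-incubated 5 hr at 37°C, then exposed to compounds for 16 hr at 37°C. Caspase-Glo 3/7 luminescence was read after 20 min at room temperature. AC50 came from Hill fits, normalized to DMSO and 100 uM tamoxifen.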

[5] = Cellular Toxicity (caspase-3) SHSY5Y (AID 657)
Method in brief: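 SH-SY5Y human neuroblastoma cells (1500/well) were treated with compounds for 16 h at 37 °C, then Caspase-Glo 3/7 luminescence was read after 1 h at room temperature. Data normalized to DMSO and 10 uM staurosporine; AC50 from Hill fits.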

[6] = Cellular Toxicity (caspase-3) BJ (AID 658);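 also: 0% = DMSO basal and 100% = 10 µM staurosporine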
Method in brief: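 BJ human foreskin fibroblasts, 1000 cells/well, treated 16 hours at 37 °C in complete medium; caspase 3/7 activity by Caspase-Glo luminescence after 1 hr at room temperature. Normalized to DMSO and 10 uM staurosporine; AC50 from Hill fits.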

[7] = Cellular Toxicity (caspase-3) MRC-5 (AID 659);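 also: 0% = DMSO basal and 100% = 10 µM staurosporine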
Method in brief: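 MRC-5 human normal lung fibroblasts, 1500 cells/well, treated 16 h at 37 °C in complete medium. Caspase 3/7 measured by Caspase-Glo luminescence after 1 h at room temperature. Normalized to DMSO and 10 uM staurosporine; AC50 from Hill fit.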

[8] = target: Estrogen receptor (Homo sapiens) (UniProt P03372); experiment: qHTS assay for small molecule agonists of estrogen receptor alpha signaling (AID 588514; calls by dose curve;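 also: 0% = vehicle only and 100% = reference agonist; nearly all actives have a fitted effect of over 70% in size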)
Chain of Estrogen receptor (Homo sapiens) (P03372 whole entry, looked up): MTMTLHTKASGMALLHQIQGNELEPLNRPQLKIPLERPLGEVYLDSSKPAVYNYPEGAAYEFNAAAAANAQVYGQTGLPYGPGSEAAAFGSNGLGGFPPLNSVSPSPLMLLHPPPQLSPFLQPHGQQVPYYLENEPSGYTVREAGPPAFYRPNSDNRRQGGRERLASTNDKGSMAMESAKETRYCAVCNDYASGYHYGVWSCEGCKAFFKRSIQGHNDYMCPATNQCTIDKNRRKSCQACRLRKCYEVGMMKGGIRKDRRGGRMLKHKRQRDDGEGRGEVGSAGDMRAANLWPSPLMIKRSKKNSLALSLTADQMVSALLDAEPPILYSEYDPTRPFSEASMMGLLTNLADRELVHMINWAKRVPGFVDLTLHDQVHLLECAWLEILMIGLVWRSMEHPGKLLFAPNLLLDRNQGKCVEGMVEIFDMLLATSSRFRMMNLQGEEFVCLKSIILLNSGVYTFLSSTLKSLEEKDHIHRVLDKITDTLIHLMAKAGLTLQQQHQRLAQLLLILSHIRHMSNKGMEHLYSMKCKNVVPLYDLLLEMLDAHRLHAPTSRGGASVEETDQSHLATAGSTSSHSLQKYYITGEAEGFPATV
Method in brief: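 Cells were plated at 5000/well, incubated 4 hrs at 37 C, dosed with compound titration series, incubated 18 hrs at 37 C, loaded with CCF4 dye for 2 hrs at RT, then fluorescence was read.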

[9] = target: Androgen receptor (Homo sapiens) (UniProt P10275); experiment: qHTS assay for small molecule antagonists of androgen receptor signaling (AID 588516; active = well fitted curve in the direction sought with a large enough effect in the signal ratio, with a control signal flat, not every such curve was filed as active; the % refers to the signal ratio; also: % is scaled to controls: 0 for no effect and ±100 for the full control effect)
Chain of Androgen receptor (Homo sapiens) (P10275 whole entry, looked up): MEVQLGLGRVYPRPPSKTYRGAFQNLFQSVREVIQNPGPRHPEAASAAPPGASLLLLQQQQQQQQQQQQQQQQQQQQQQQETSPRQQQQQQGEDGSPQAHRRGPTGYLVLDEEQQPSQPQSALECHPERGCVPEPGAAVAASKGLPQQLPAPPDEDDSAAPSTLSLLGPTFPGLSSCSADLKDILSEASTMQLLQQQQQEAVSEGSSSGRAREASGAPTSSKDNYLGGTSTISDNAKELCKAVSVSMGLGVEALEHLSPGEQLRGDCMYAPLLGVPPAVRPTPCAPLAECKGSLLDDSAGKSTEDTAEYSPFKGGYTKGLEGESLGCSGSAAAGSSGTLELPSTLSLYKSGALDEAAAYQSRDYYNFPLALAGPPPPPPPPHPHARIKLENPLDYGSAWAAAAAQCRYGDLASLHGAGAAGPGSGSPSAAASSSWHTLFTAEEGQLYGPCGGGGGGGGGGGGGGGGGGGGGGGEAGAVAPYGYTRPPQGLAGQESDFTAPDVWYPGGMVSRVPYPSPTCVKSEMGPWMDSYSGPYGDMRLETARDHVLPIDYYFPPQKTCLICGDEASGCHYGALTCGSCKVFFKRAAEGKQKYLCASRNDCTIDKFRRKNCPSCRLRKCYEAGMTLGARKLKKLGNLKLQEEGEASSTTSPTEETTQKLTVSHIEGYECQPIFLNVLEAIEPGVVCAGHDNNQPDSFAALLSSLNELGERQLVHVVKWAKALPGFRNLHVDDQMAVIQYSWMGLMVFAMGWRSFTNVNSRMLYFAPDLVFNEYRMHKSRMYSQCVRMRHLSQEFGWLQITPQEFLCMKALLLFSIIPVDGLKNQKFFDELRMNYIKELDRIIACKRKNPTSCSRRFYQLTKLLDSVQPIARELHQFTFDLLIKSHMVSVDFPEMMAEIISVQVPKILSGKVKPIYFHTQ
Method in brief: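 AR-UAS-bla-GripTite HEK 293 cells (2000/well, 5 h at 37 C) received compound titrations, then R1881 at 10 nM final; after 16 h at 37 C, CCF4 dye 2 h RT, beta-lactamase fluorescence read; IC50 from Hill fits.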

[10] = target: Glucocorticoid receptor (Homo sapiens) (UniProt P04150); experiment: qHTS assay for small molecule agonists of glucocorticoid receptor signaling (AID 588532; active = well fitted curve in the direction sought with a large enough effect in the signal ratio, with a control signal flat; the % refers to the signal ratio;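 also: 100% = dexamethasone at 0.1 µM and 0% = DMSO only wells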); settings: HeLa MMTV-bla, beta-lactamase ratio, agonist, 18 h; stronger effect = higher value; percent of dexamethasone control, DMSO zero
Chain of Glucocorticoid receptor (Homo sapiens) (P04150 whole entry, looked up): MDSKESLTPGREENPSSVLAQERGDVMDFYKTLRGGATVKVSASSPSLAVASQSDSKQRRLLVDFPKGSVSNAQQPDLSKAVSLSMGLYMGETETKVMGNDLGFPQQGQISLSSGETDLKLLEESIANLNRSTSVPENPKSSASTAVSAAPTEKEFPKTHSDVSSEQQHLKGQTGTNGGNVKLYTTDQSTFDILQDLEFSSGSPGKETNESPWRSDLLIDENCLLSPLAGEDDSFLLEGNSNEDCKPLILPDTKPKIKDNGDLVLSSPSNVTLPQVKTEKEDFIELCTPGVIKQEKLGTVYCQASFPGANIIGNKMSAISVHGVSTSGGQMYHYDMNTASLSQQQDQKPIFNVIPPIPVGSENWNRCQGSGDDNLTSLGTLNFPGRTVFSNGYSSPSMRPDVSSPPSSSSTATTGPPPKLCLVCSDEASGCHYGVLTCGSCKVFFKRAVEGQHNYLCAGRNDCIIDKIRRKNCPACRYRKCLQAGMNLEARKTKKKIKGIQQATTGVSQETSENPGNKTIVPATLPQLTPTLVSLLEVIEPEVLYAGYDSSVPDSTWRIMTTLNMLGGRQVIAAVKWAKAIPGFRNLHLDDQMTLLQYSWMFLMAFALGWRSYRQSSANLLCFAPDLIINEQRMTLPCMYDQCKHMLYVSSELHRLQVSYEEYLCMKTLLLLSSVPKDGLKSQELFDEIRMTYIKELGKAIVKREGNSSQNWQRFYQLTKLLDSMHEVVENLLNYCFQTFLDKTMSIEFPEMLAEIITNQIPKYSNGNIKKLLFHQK
Method in brief: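 MMTV-bla HeLa beta-lactamase reporter cells in 1% charcoal/dextran FBS medium, compounds up to 92 uM for 18 h at 37 C, CCF4 readout; normalized to 0.1 uM dexamethasone (100%), EC50 and efficacy from Hill fits.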

[11] = target: Glucocorticoid receptor (Homo sapiens) (UniProt P04150); experiment: qHTS assay for small molecule antagonists of glucocorticoid receptor signaling (AID 588533; active = well fitted inhibition curve with a large enough effect in the signal ratio, with a control signal flat, not every such curve was filed as active; the % refers to the signal ratio;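 also: cells stimulated with 2 nM dexamethasone as agonist; % is scaled to controls: 0 for no effect and ±100 for the full control effect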)
Method in brief: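 Antagonist-mode qHTS: compound titrations added to GRE-bla HeLa cells, then dexamethasone 2 nM final; 18 h, 37 C. CCF4 FRET fluorescence normalized to dexamethasone and DMSO; IC50 from Hill fit.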

[12] = qHTS assay for small molecule antagonists of retinoid X receptor alpha signaling (AID 588546; active = well fitted inhibition curve with a large enough effect in the signal ratio, with a control signal flat, not every such curve was filed as active; the % refers to the signal ratio;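 also: cells stimulated with 9-cis-retinoic acid as agonist; % is scaled to controls: 0 for no effect and ±100 for the full control effect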); settings: HEK293T RXRa-UAS-bla, beta-lactamase ratio, antagonist mode; measured here: W530 green channel, cytotoxicity proxy
Method in brief: (§1)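 Beta-lactamase reporter inhibition, read as CCF4 fluorescence ratio (ex 405, em 460/530 nm) after 2 h at RT. HEK293T UAS-bla cells, 2500/well, were stimulated with 9-cis-RA at 500 or 100 nM final alongside test compound for 18 h at 37 C.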

[13] = target: Retinoic acid receptor RXR-alpha (Homo sapiens) (UniProt P19793); experiment: as above; settings: HEK293T RXRa-UAS-bla, beta-lactamase ratio, antagonist mode
Chain of Retinoic acid receptor RXR-alpha (Homo sapiens) (P19793 whole entry, looked up): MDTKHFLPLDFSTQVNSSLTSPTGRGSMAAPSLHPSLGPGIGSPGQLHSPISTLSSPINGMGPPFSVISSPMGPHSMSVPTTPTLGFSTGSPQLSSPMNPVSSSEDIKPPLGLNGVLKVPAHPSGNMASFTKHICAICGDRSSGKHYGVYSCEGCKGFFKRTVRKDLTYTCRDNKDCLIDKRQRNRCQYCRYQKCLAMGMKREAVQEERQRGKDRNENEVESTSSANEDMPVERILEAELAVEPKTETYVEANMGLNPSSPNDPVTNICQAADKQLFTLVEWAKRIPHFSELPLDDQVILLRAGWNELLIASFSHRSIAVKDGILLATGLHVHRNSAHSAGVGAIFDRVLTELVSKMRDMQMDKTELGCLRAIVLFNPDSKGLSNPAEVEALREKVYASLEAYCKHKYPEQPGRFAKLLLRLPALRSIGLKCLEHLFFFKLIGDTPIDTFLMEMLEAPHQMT
Method in brief: as §1

[14] = qHTS assay for small molecule disruptors of the mitochondrial membrane potential - 1 hr assay (AID 651754; calls by dose curve; also: % is scaled to controls: 0 for no effect and ±100 for the full control effect; nearly all actives have a fitted effect of over 35% in size)
Method in brief: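 HepG2, 2,000 cells/well, overnight attachment; cpd or DMSO 1 hr, 37C/5% CO2; Mito-MPS dye 30 min, 37C; fluorescence monomer (490/535) and aggregate (540/590).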

[15] = qHTS assay for small molecule disruptors of the mitochondrial membrane potential - 5 hr assay (AID 651755; calls by dose curve; also: % is scaled to controls: 0 for no effect and ±100 for the full control effect; nearly all actives have a fitted effect of over 40% in size)
Method in brief: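 HepG2 cells (2,000/well), attached overnight, exposed to compound 5 hr at 37C, then Mito-MPS dye 30 min. Fluorescence read for monomers (490/535 nm) and aggregates (540/590 nm).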

[16] = target: Tumor necrosis factor (Homo sapiens) (UniProt P01375); experiment: qHTS assay to identify small molecules that stimulate Tumor Necrosis Factor-alpha (TNF-alpha) secretion (AID 651757; active = well fitted curve in the direction sought with a large enough effect in the signal ratio; the % refers to the signal ratio; also: 0% is about no effect)
Chain of Tumor necrosis factor (Homo sapiens) (P01375 whole entry, looked up): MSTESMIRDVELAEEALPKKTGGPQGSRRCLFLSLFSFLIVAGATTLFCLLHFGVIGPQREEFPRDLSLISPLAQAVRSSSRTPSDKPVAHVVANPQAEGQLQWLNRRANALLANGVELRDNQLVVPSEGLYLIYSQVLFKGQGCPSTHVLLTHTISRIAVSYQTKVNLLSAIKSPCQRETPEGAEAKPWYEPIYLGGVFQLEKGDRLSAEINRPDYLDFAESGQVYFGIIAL
Method in brief: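 Read-out is HTRF, a TR-FRET sandwich of cryptate- and XL665-labeled anti-TNF-alpha antibodies detecting cytokine secreted by THP-1 cells. Cells had been incubated with test compounds at 37 C for 17 hrs beforehand.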

[17] = qHTS assay to identify small molecules that stimulate interleukin-8 (IL-8) secretion (AID 651758; active = well fitted activation curve with a large enough effect in the signal ratio; the % refers to the signal ratio; also: 0% is about no effect)
Method in brief: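 THP-1 cells (2000/well) exposed to compound 16 h at 37 C; secreted IL-8 then detected by HTRF with cryptate- and XL665-labelled anti-IL-8 antibody pair after 1-3 h at room temperature.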

[18] = qHTS assay for environmental chemicals that activate the Aryl hydrocarbon Receptor (AhR) signaling pathway (AID 651777); settings: 1A2-DRE human hepatoma cells, luciferase, 24 h; stronger effect = higher value; also: % of control where 0% means no effect; nearly all actives have a fitted effect of over 15% in size
Method in brief: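 Quantitative HTS in stably transfected human liver-derived cells whose luciferase gene sits downstream of the CYP1A2 promoter and dioxin response element. After 24 hr exposure at 37 C, One-Glo luminescence was measured.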

[19] = target: Peroxisome proliferator-activated receptor alpha (Homo sapiens) (UniProt Q07869); experiment: qHTS assay for small molecule agonists of the peroxisome proliferator-activated receptor alpha (PPARalpha) signaling pathway (AID 651778); settings: PathHunter PPARalpha complementation, chemiluminescence, 6 h; stronger effect = higher value; also: % of control where 0% means no effect
Chain of Peroxisome proliferator-activated receptor alpha (Homo sapiens) (Q07869 whole entry, looked up, the tested form may be a part): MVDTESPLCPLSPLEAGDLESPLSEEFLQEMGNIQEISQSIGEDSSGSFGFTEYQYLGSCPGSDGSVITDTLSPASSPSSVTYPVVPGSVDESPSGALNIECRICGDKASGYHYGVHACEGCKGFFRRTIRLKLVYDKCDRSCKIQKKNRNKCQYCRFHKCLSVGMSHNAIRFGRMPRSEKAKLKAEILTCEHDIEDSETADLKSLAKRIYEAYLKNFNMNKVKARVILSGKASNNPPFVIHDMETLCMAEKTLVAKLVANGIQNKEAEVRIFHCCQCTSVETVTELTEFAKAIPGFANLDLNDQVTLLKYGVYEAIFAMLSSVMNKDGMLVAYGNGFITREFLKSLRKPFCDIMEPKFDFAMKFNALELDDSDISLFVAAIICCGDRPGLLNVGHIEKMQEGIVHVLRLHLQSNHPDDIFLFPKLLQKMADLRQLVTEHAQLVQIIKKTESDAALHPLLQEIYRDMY
Method in brief: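 Enzyme-fragment complementation assay in which ligand-bound PPARalpha translocates and forms an active enzyme that generates chemiluminescence. Cells were plated overnight, exposed to compound for 6 hr at 37 C, and then given detection reagent for 60 min at room temperature.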

[20] = target: Nuclear receptor subfamily 1 group I member 2 (Rattus norvegicus) (UniProt Q9R1A7); experiment: qHTS assay for small molecule activators of the rat pregnane X receptor (rPXR) signaling pathway (AID 651751; call rule not given here; also: 0% is about no effect); settings: rPXR reporter cells, luciferase (One-Glo), 24 h
Chain of Nuclear receptor subfamily 1 group I member 2 (Rattus norvegicus) (Q9R1A7 whole entry, looked up): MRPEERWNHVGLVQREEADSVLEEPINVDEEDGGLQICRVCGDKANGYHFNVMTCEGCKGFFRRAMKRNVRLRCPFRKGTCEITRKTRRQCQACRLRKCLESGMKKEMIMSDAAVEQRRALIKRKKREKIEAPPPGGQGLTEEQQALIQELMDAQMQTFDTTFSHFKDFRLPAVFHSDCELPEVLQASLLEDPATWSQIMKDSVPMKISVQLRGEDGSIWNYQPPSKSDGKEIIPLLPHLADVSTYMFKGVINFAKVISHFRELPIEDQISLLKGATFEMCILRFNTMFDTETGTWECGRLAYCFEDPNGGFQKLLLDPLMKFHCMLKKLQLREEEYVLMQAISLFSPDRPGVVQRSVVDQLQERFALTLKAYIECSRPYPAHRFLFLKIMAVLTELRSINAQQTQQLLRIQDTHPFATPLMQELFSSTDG

CN(C)CCOC(c1ccccc1)c1ccccc1 (tested in a mixture with another compound)
active: Potency [1] 25.1 µM
3.3%: max response [12]
inactive: outcome [2] | outcome [3] | outcome [4] | outcome [5] | outcome [6] | outcome [7] | outcome [8] | outcome [9] | activation [10] 1.99% | outcome [11] | max response [13] -6.76% | outcome [14] | outcome [15] | outcome [16] | outcome [17] | activation [18] 0.508% | max response [19] 0.237% | max response [20] -6.62%
